The values that follow come from PubChem BioAssay (Tox21).

Inconclusive results are not listed. Entries that show only a call come without a potency. Calls of active or inactive are those of the source. Calls follow the shape of the dose curve; as a rule, active = well fitted activation curve with a large enough effect in the repeat runs; inconclusive = weak or mixed curves; inactive = flat fitted curve, though single readings scatter. Where a SMILES comes first, the peptide text is derived from it.

This test can be described thus: A CellTox Green Cytotoxicity Assay to monitor cytotoxicity in HEK293 cells - 24 hour (AID 1224875). Also: nearly all actives have a fitted effect of over 45% in size. The note with it: CellTox Green fluorescence; series mostly up to 76.8 µM. The text has this:
National Center for Advancing Translational Sciences [NCATS]
NIH Chemical Genomics Center [NCGC]
U.S. Environmental Protection Agency [EPA]
National Institutes of Environmental Health Sciences [NIEHS]
National Toxicology Program [NTP]
Cell-based models are critical for drug discovery. Determining the natural cytotoxic effects resulting from test compounds is an essential research activity. A CellTox Green Cytotoxicity Assay to monitor cytotoxicity in real time of continues cell culture during 40 hours of the compound treatment was used to screen Tox21 10K library compounds in Hek293 cells. CellTox Green Cytotoxicity Assay is a nonlytic, homogeneous, biofluorescent method to measure cytotoxicity in cell culture after experimental manipulation. The assay system uses a proprietary asymmetric cyanine dye that is excluded from viable cells but preferentially stains the dead cell's DNA. […] Viable cells produce no appreciable increases in fluorescence. Therefore, the fluorescence signal produced by the binding interaction with dead cell DNA is proportional to cytotoxicity.
The mixture of Hek293 cell suspension and reagents were dispensed at 600cells/6 ul/well in 1536-well tissue culture treated black solid bottom plates using a Multidrop dispenser. After the assay plates were incubated at a 37 C/5% CO2 incubator for 5 hours, 23 nL of compounds dissolved in DMSO, positive and negative controls was transferred to the assay plate by a pintool work station. The plates were incubated at 37 C for 40 hours. The fluorescence intensity were measured at 0h, 8h, 16h, 24h, 32h and 40h time points using ViewLux plate reader during compound treatment.
In the case of `OC[C@@H](O)C(O)[C@@H](O)CO` (stereo not given in full), the Potency result is “inactive”. On the same count and under the same terms, to `COC(=O)/C=C\C(=O)O` belongs “inactive”.

With `CC(=O)O[C@@H]1CC2CCC1(C)C2(C)C` (stereo not given in full), the Potency entry is “inactive”. Turning to `CCCSSCCC`, the Potency result was “inactive”. The same measure, in the same setting: the entry for `CC/C(C)=N\O[Si](C)(O/N=C(\C)CC)O/N=C(\C)CC` is “inactive”; for `CC(=O)OC(C)=O` it is “inactive”. For the compound `O=C[O][Al]([O]C=O)[O]C=O`, the Potency result was “inactive”. Take `[O]=[Mo](=[O])=[O]`: the activity change is -37.6% [at 15.8 µM, active compounds read high] (inactive). Turning to `CCCc1ccc(O)cc1`, the Potency entry is “inactive”. On to `CN(C)CCCCl`, for which the Potency result was “inactive”. For `Cc1ccc2c(c1)C(=O)c1ccccc1C2=O`, the Potency result is “inactive”.

As to `c1ccc2cnccc2c1`, the Potency result is “inactive”. For the compound `OC[C@H]1O[C@@H](O[C@@H]2[C@@H](CO)O[C@](O)(CO)[C@H]2O)[C@H](O)[C@@H](O)[C@H]1O`, the Potency result is “inactive”. Consider `Cc1ccc(C)c([N+](=O)[O-])c1`, for which the Potency entry is “inactive”. The same measure, in the same setting: the entry for `OCC1CCC(CO)CC1` (stereo not given) is “inactive”; for `c1ccc(B(c2ccccc2)c2ccccc2)cc1` it is “inactive”; for `c1ccc2c(CC3=NCCN3)cccc2c1` it is “inactive”. As to `CC(=O)N[C@@H](CO)C(=O)N[C@@H](CC(=O)O)C(=O)N[C@@H](CCCCN)C(=O)N1CCC[C@H]1C(=O)O` (Ac-SDKP-OH), the Potency entry is “inactive”. In the case of `CCCCCCCCCCCCCCC(=O)NC(CO)CCCCCCCCCCCCCC` (stereo not given), the Potency entry is “inactive”. With `ONc1ccccc1`, the Potency entry is “inactive”.

As to `C=C(C)[C@@H]1CC=C(C)C(=O)C1`, the Potency entry is “inactive”. Regarding `CC(=O)CCC1=C(C)CCCC1(C)C`, the Potency result is “inactive”. With `Cc1c(Cl)cccc1Cl`, the Potency result is “inactive”. In the case of `CC(S)C(C)S` (stereo not given), the Potency result was “inactive”. Take `NCCOCCN`: the Potency result is “inactive”. Turning to `CCNC(=O)NCc1cccc(Cl)c1`, the Potency result is “inactive”.

In the case of `Cc1ccccc1C(N)=O`, the Potency entry is “inactive”. Consider `Cc1cc(C)c(C(=O)O)c(C)c1`, for which the Potency result is “inactive”. In the case of `C=CC(=O)OCC1CCCO1` (stereo not given), the Potency result is “inactive”. As for `Cc1c(N)cccc1Cl`, the Potency entry was “inactive”. `CCCCCC(C)O` (stereo not given): the Potency entry was “inactive”. Regarding `CC(C)C[C@@H]1[C@H](c2ccccc2)OC(=O)N1CCCN1CCCCCC1`, the Potency entry was “inactive”. As to `NCC1(Cc2noc(=O)[nH]2)CCCCC1`, the Potency entry was “inactive”. Take `CCCC(=O)Nc1ccc(OCC(O)CNC(C)C)c(C(C)=O)c1` (stereo not given): the Potency entry was “inactive”. `CC(=O)CCc1ccc(OC(C)=O)cc1`: the Potency entry is “inactive”. Turning to `CC(O)COC(C)(C)C` (stereo not given), the Potency result is “inactive”. For the compound `COS(=O)(=O)O`, the Potency entry was “inactive”. On to `CC(C)=CCC/C(C)=C/COC=O`, for which the Potency entry was “inactive”. Still for that read-out and setting: to `CCOC(=O)CC1(C)OCC(C)O1` (stereo not given) belongs “inactive”.

For `O=S(=O)(O)c1ccc2c(N=Nc3ccc(S(=O)(=O)O)c4ccccc34)c(O)c(S(=O)(=O)O)cc2c1`, the activity change is 9.08% [at 6.97 µM, active compounds read high] (inactive).
